Source: PubChem BioAssay
ROMK primary – ROMK potassium channel modulators, primary screen, cell-based, thallium flux, MLSMR library; ATP-sensitive inward rectifier potassium channel 1 (Homo sapiens), P48048; Tet-inducible ROMK, thallium flux fluorescence; actives lie on both sides; B-score at 10 µM; 2% of 130,000 active;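 active = signal ratio slope over the read window, or its plate-corrected B-score, at least 3 SD from the plate mean, either direction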;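 note: B-score of the F/F0 ratio slope over 7 to 12 s after thallium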
Lmaj promast – Leishmania major promastigote growth inhibition, primary screen; Leishmania major promastigotes, resazurin fluorescence viability; inhibition, % at 10 µM; 9% of 200,000 active; in the data active = inhibition above about 50%;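 note: promastigotes grown with compound for 44 hours at 28 °C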
INS promoter inh – inhibitors of insulin promoter-driven GFP, primary screen, imaging, TRM-6 cells (human fetal islet line), eGFP reporter, cell count. 0.9% of 130,000 active. AID 1273, 2008. reporter expression induced with tamoxifen. inhibition, % at 2 µM;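 active = inhibition above the mean plus 3 SD, with well images judged a real hit on visual review, cut at about 60% in these data, passing the limit was not always enough; inconclusive = inhibition over the cutoff but images rejected on review; inactive = inhibition not above the cutoff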
WT yeast gro inh – growth inhibition of WT strain, primary screen, mitochondrial fusion inhibitor project, WT and mutant strains, chemical genetic. mitochondrial fusion phenotypic screen. inhibition, % at 10 µM. 2.1% of 190,000 active. AID 1362, 2008; in the data active = inhibition above about 58%; tested in S. cerevisiae
Insulin prom up – insulin promoter activators in MIN6 cells, imaging, high-content screening, mouse beta cells | MIN6 insulin promoter-GFP reporter; hits give high values | z-score at 5 µM | 0.3% of 190,000 active | AID 1625, 2009;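 active = z-score above 3 at 5 µM with at least 500 cells counted in the well; inconclusive = wells under 500 cells, flagged as cytotoxic or low count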
Cl transport mod – KCC2 cotransporter modulators, thallium flux, primary screen, cell-based, HEK293 KCC2, FluoZin-2 fluorescence, MLSMR | AID 1456, 2008 | 2.2% of 190,000 active | Solute carrier family 12 member 5 (Homo sapiens), Q9H2X9 | KCC2 cells, thallium flux FluoZin-2 fluorescence | B-score of Tl+ flux slope (higher = more flux/activation; lower = inhibition) at 10 µM;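 active = thallium flux slope and its plate-corrected score both differing from the plate sample mean at a set confidence after two filtering rounds, in either direction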;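 note: slope of fluorescence scaled to starting intensity during 10 to 20 s after thallium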
KCC2 secondary – KCC2 modulators in sodium-free buffer, confirmation, cell-based, HEK293 KCC2, thallium flux, secondary assay; FluoZin2 fluorescence; hits give high values; normalised thallium flux (F/F0 slope) at 10 µM; shares compounds with Cl transport mod; 15% of 3,700 active;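 active = thallium flux slope above the same plate's solvent-only control mean plus 3 SD; inconclusive = the two replicate wells disagree; inactive = no significant difference from solvent-only control wells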
KCC2 bumet counter – thallium flux persisting under bumetanide in KCC2 cells, confirmation, counter-screen for KCC2 modulator project, cell-based, HEK293 KCC2, FluoZin2, secondary assay 3; shares compounds with Cl transport mod; HEK293-KCC2 + bumetanide/ouabain; hits give high values; normalized thallium flux at 10 µM; 49% of 3,700 active; AID 1714, 2009;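 active = thallium entry rate above the same plate's blocked-transporter control wells by more than 3 SD; inconclusive = the two repeat wells disagree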;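 note: raw slope of fluorescence over initial fluorescence between 10 and 20 s after thallium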
KCC2 secondary2 – KCC2 modulators without ouabain present, confirmation, cell-based, HEK293 KCC2, thallium flux, FluoZin2, secondary assay 2 | 23% of 3,700 active | shares compounds with Cl transport mod | thallium flux FluoZin2 fluorescence; actives lie on both sides; F/F0 rise rate, 10–20 s post-thallium | normalized thallium flux at 10 µM | AID 1715, 2009;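 active = thallium flux slope more than 3 SD above or below the plate's solvent-only control mean, mostly below; inconclusive = the two repeat wells disagreed; inactive = no significant shift from solvent-only controls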
HEK counter1 – thallium flux modulation in parental HEK cells, confirmation, counter-screen for KCC2 modulator project, cell-based, counterscreen 1; 46% of 3,700 active; shares compounds with Cl transport mod; HEK293 parental cells, thallium flux FluoZin2, ouabain; baseline-ratio fluorescence slope, 10–20 s after thallium; thallium flux rate (normalised fluorescence) at 10 µM;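 active = thallium flux rate significantly above the same plate's solvent-only control wells, beyond their mean plus 3 SD; inconclusive = the two replicate wells gave conflicting results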
KCC2 retest ouab – KCC2 inhibitors and activators, ouabain retest, confirmation, HEK-KCC2 cells; shares compounds with Cl transport mod; HEK293-KCC2, thallium flux FluoZin2 fluorescence; bidirectional: low = inhibitor, high = activator; raw Tl+ flux slope (below DMSO = inhibition, above = activation) at 10 µM; 48% of 3,700 active;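 active = thallium flux slope beyond 3 SD from same-plate DMSO control mean in most replicates, usually higher, sometimes lower; inconclusive = repeat tests gave conflicting results; inactive = no significant difference from controls in most replicates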;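 note: slope of initial-normalized fluorescence between seconds 10 and 20 after thallium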
HEK293 Tl flux2 – native HEK Tl+ uptake effects, second counter-screen – HEK cells, counterscreen 2, counter-screen for KCC2 modulator project, confirmation | shares compounds with Cl transport mod | HEK293 parental, thallium flux FluoZin-2 fluorescence slope | thallium flux slope at 10 µM | 33% of 3,700 active;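 active = thallium flux slope above the same plate's solvent-control mean plus 3 SD in both duplicate wells; inconclusive = duplicate wells that disagreed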;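 note: run without ouabain in cells lacking the KCC2 cotransporter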
Each line names hits and unclear results; the compound was inactive in the other large screens (follow-up assays come after a bar, where shown). Shown are actives, neighbours in structure and some others; about 12% of the full set was active somewhere.

Cc1ccc(S(=O)(=O)c2nc(C)oc2NCc2ccccc2)cc1	none (no result: ROMK primary, Cl transport mod) | KCC2 secondary inactive | KCC2 bumet counter inactive | KCC2 secondary2 inactive | HEK counter1 inactive | KCC2 retest ouab inconclusive | HEK293 Tl flux2 inactive
S=c1[nH]c2ccc(Cl)cc2s1	Cl transport mod 86 (no result: ROMK primary, Lmaj promast, INS promoter inh, WT yeast gro inh) | KCC2 secondary 0.043 | KCC2 bumet counter 0.098 | KCC2 secondary2 0.085 | HEK counter1 0.087 | KCC2 retest ouab 0.087 | HEK293 Tl flux2 0.058
O=C(Nc1nc2ccc(F)cc2s1)c1ccccn1	Lmaj promast 100, WT yeast gro inh 79, Cl transport mod 60 (no result: INS promoter inh) | KCC2 secondary inactive | KCC2 bumet counter 0.096 | KCC2 secondary2 0.061 | HEK counter1 0.056 | KCC2 retest ouab 0.076 | HEK293 Tl flux2 0.052
CCOC(=O)c1[nH]c2ccccc2c1NC(=S)Nc1ccccc1C	none
CO/N=C/C(NC(=O)c1ccc(C(F)(F)F)cc1)C(=O)OC (stereo not given)	none (no result: INS promoter inh)
COc1ccc(-c2c(C)nn3c(N4CCN(Cc5ccccc5)CC4)cc(C)nc23)cc1OC	none (no result: ROMK primary, INS promoter inh)
CCN(CC)/C(Sc1ccccc1)=C(\C(Cl)=C(Cl)Cl)[N+](=O)[O-]	Cl transport mod -4.92 (no result: ROMK primary) | KCC2 secondary inactive | KCC2 bumet counter inconclusive | KCC2 secondary2 inconclusive | HEK counter1 0.00637 | KCC2 retest ouab inconclusive | HEK293 Tl flux2 inactive
Cc1cc(C)n(CC(=O)c2ccccc2)c(=O)c1C#N	none (no result: INS promoter inh) | KCC2 secondary inactive | KCC2 bumet counter inactive | KCC2 secondary2 inactive | HEK counter1 inactive | KCC2 retest ouab inactive | HEK293 Tl flux2 inactive
COc1cccc(/C=N/NC(=O)c2c(C)nc3ccc(Br)cn23)c1O	Lmaj promast 99.6, Cl transport mod -3.37 (no result: ROMK primary) | KCC2 secondary inactive | KCC2 bumet counter inactive | KCC2 secondary2 inactive | HEK counter1 inactive | KCC2 retest ouab 0.0158 | HEK293 Tl flux2 inactive
Cc1c(-c2ccccc2)oc2c(C(=O)OCC(=O)Nc3ccc(C(N)=O)cc3)cccc2c1=O	Lmaj promast 53, Cl transport mod -5 (no result: ROMK primary) | KCC2 secondary inactive | KCC2 bumet counter inactive | KCC2 secondary2 inactive | HEK counter1 inconclusive | KCC2 retest ouab 0.016 | HEK293 Tl flux2 inactive
O=C(NCc1nc2ccccc2[nH]1)C1=C[C@@H](c2ccc(Br)cc2)C[C@@H](OCCCCO)O1	none (no result: ROMK primary, INS promoter inh)
C/C(=N\NC(=S)Nc1ccccc1)C1Cc2ccccc2C(=O)O1 (stereo not given)	Cl transport mod 6.6 (no result: Lmaj promast, INS promoter inh, WT yeast gro inh, Insulin prom up) | KCC2 secondary inactive | KCC2 bumet counter 0.01 | KCC2 secondary2 inactive | HEK counter1 0.011 | KCC2 retest ouab inactive | HEK293 Tl flux2 0.013
C/C=C(\C)C(=O)Nc1cccc(C2=NOC3(C2)C[C@@H](C(N)=O)N(C(=O)c2cc([N+](=O)[O-])cc([N+](=O)[O-])c2C)C3)c1 (stereo not given in full)	none (no result: ROMK primary, Lmaj promast, INS promoter inh, WT yeast gro inh)
COC1CCCCC1Nc1cc(C)ccc1C (stereo not given)	none (no result: INS promoter inh)
CC(C)(CO)N=C1NS(=O)(=O)c2cc([N+](=O)[O-])ccc21	none (no result: Cl transport mod)
Cc1cccc(OCCCC(=O)Nc2ccc(S(N)(=O)=O)cc2)c1C	none
